Values joined by “and” are separate entries in the source; they are usually repeats but may differ in a detail not shown here. Equal values may be shown once. In all, about 5,500 compounds went through this assay and about 2,000 (36%) were called active. About 18% were inconclusive and are not listed. Cut-off read from the data, not from the text of the source: active = normalized growth mostly below about 0.91 (no sharp cut-off); inconclusive = no clear call, values can overlap the other calls; inactive = mostly above about 0.92. This is one part of the list.
Test: chemical genetic growth profiling, strain panel (AID 1159580);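 note: tested at 20 µM; growth read once vehicle control cultures reached saturation at 30 °C; 1 = growth at the plate median or of vehicle wells; lower values mean less growth of the strain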
Conditions: S. cerevisiae deletion strains, growth OD

Measured: normalized growth

Clc1ccc(C(c2ccccc2Cl)C(Cl)Cl)cc1 (centres undefined)
active: locus YCL061C, strain MRC1, stronger effect = lower value 0.907 | locus YER002W, strain NOP16, stronger effect = lower value 1.12 [resistant] | locus YJL129C, strain trk1, stronger effect = lower value 0.828 | locus YJL166W, strain qcr8, stronger effect = lower value 0.825
inactive: locus YAL013W, strain DEP1, stronger effect = lower value 0.997 | locus YAL021C, strain ccr4, stronger effect = lower value 1.07 | locus YAL026C, strain drs2, stronger effect = lower value 0.943 | locus YAL030W, strain snc1, stronger effect = lower value 0.94 | locus YAL040C, strain CLN3, stronger effect = lower value 1 | locus YBL061C, strain skt5, stronger effect = lower value 0.948 | locus YBR009C, strain hhf1, stronger effect = lower value 0.928 | locus YBR021W, strain FUR4, stronger effect = lower value 0.949 | locus YBR023C, strain chs3, stronger effect = lower value 0.973 | locus YBR171W, strain sec66, stronger effect = lower value 0.941 | locus YBR229C, strain ROT2, stronger effect = lower value 0.998 | locus YBR231C, strain swc5, stronger effect = lower value 0.964 | locus YBR279W, strain paf1, stronger effect = lower value 0.987 | locus YCL011C, strain gbp2, stronger effect = lower value 0.918 | locus YCL016C, strain dcc1, stronger effect = lower value 0.97 | locus YCL029C, strain bik1, stronger effect = lower value 0.986 | locus YCL061C, strain MRC1 (second series), stronger effect = lower value 1.01 | locus YCL069W, strain vba3, stronger effect = lower value 0.982 | locus YCR088W, strain abp1, stronger effect = lower value 0.988 | locus YDL005C, strain med2, stronger effect = lower value 0.967 | locus YDL035C, strain GPR1, stronger effect = lower value 1 | locus YDL040C, strain nat1, stronger effect = lower value 0.989 | locus YDL074C, strain BRE1, stronger effect = lower value 0.956 | locus YDL101C, strain DUN1, stronger effect = lower value 1 | locus YDL134C, strain PPH21, stronger effect = lower value 0.993 | locus YDL185W, strain tfp1, stronger effect = lower value 0.984 | locus YDL192W, strain arf1, stronger effect = lower value 0.989 | locus YDR001C, strain nth1, stronger effect = lower value 0.981 | locus YDR069C, strain doa4, stronger effect = lower value 0.915 | locus YDR101C, strain arx1, stronger effect = lower value 0.987 | locus YDR137W, strain rgp1, stronger effect = lower value 0.932 | locus YDR150W, strain NUM1, stronger effect = lower value 1.02 | locus YDR159W, strain sac3, stronger effect = lower value 1 | locus YDR162C, strain NBP2, stronger effect = lower value 1.02 | locus YDR195W, strain ref2 1.06 | locus YDR297W, strain sur2, stronger effect = lower value 0.956 | locus YDR318W, strain mcm21, stronger effect = lower value 0.985 | locus YDR334W, strain swr1, stronger effect = lower value 0.962 | locus YDR335W, strain msn5, stronger effect = lower value 0.967 | locus YDR363W, strain ESC2, stronger effect = lower value 1.01 | locus YDR388W, stronger effect = lower value 0.991 | locus YDR392W, strain spt3, stronger effect = lower value 0.869 | locus YDR502C, strain sam2, stronger effect = lower value 0.984 | locus YEL003W, strain gim4, stronger effect = lower value 0.969 | locus YEL037C, strain rad23, stronger effect = lower value 0.983 | locus YEL061C, strain CIN8 (second series), stronger effect = lower value 0.984 | locus YEL061C, strain CIN8, stronger effect = lower value 1 | locus YER015W, strain faa2, stronger effect = lower value 0.978 | locus YER016W, strain bim1, stronger effect = lower value 1.02 | locus YER110C, stronger effect = lower value 0.986 | locus YER111C, strain swi4, stronger effect = lower value 0.986 | locus YER155C, strain BEM2 (second series), stronger effect = lower value 0.96 | locus YER155C, strain BEM2, stronger effect = lower value 0.994 | locus YER167W, strain BCK2, stronger effect = lower value 1 | locus YFR010W, strain ubp6, stronger effect = lower value 0.942 | locus YGL078C, strain dbp3, stronger effect = lower value 0.99 | locus YGL086W, strain mad1, stronger effect = lower value 0.981 | locus YGL167C, strain pmr1, stronger effect = lower value 0.972 | locus YGL173C, strain kem1, stronger effect = lower value 0.936 | locus YGL227W, strain vid30, stronger effect = lower value 0.987 | locus YGL240W, strain doc1, stronger effect = lower value 0.925 | locus YGL248W, strain PDE1, stronger effect = lower value 0.993 | locus YGL253W, strain hxk2, stronger effect = lower value 0.977 | locus YGR078C, strain PAC10, stronger effect = lower value 0.987 and 0.999 | locus YGR135W, strain pre9, stronger effect = lower value 0.968 | locus YGR229C, strain SMI1, stronger effect = lower value 0.978 and 1.01 | locus YGR252W, strain gcn5, stronger effect = lower value 0.874 | locus YHR013C, strain ard1, stronger effect = lower value 1.11 | locus YHR027C, strain rpn1, stronger effect = lower value 0.982 | locus YHR030C, strain SLT2, stronger effect = lower value 0.985 and 0.893 | locus YHR079C, strain IRE1 (second series), stronger effect = lower value 0.983 | locus YHR079C, strain IRE1, stronger effect = lower value 0.947 | locus YHR094C, strain hxt1, stronger effect = lower value 0.992 | locus YHR129C, strain ARP1, stronger effect = lower value 1 | locus YHR142W, strain chs7, stronger effect = lower value 0.919 | locus YHR200W, strain rpn10, stronger effect = lower value 0.98 | locus YIL066C, strain RNR3, stronger effect = lower value 0.963 | locus YIL073C, strain SPO22, stronger effect = lower value 0.952 | locus YIL125W, strain kgd1, stronger effect = lower value 0.998 | locus YIR030C, strain dcg1, stronger effect = lower value 0.99 | locus YJL092W, strain hpr5, stronger effect = lower value 0.961 | locus YJL095W, strain BCK1 (second series), stronger effect = lower value 0.973 | locus YJL095W, strain BCK1, stronger effect = lower value 1 and 0.933 | locus YJL115W, strain asf1, stronger effect = lower value 0.976 | locus YJL134W, strain LCB3, stronger effect = lower value 1 | locus YJL154C, strain vps35, stronger effect = lower value 0.978 | locus YJL164C, strain tpk1, stronger effect = lower value 0.95 | locus YJL168C, strain set2, stronger effect = lower value 0.988 | locus YJL187C, strain SWE1 (second series), stronger effect = lower value 0.997 | locus YJR043C, strain POL32, stronger effect = lower value 1

Reference: PubChem BioAssay AID1159580 (chemical genetic matrix, 2015)
